Source: the supplement of paper PMC10849652
Targets with a hit are over-represented here; the source holds about 7,900 in all. About 0.6% of all pairs of compound and target were hits. A number with no mark means an inactive call.

Legend:
Assay in all cases: log2 fold change, soluble protein after heating vs DMSO (PISA); higher = thermal stabilisation; K562 cells, 10 uM, 30 min; active = over 0.2 and 3.5 SD of the protein, either way, in both replicates (recomputed)
[1] = compound: COC1=CC=C(C=C1)CN2C=CC3=C2C=C(C=C3)C(=O)NO
Method in brief: (§1)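 Soluble protein was defined as the supernatant after 21,000xg for 90 min. It came from K562 cells at 2×10^6 cells/mL given 10 μM compound for 30 min, heated in aliquots for 3 min across 48°C-58°C, pooled, and extracted in PBS with 0.5% NP-40 at 4°C, and was quantified by TMTpro 16plex LC-MS/MS with equalised channel sums. Thermal stability against control samples, from duplicates, is reported as log2 fold change.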

filanesib = compound: CON(C)C(=O)N1N=C(c2cc(F)ccc2F)S[C@@]1(CCCN)c1ccccc1 [filanesib]
Method in brief: as §1

zotarolimus = compound: CO[C@H]1C[C@@H]2CC[C@@H](C)[C@@](O)(O2)C(=O)C(=O)N2CCCC[C@H]2C(=O)O[C@H]([C@H](C)C[C@@H]2CC[C@H](n3cnnn3)[C@H](OC)C2)CC(=O)[C@H](C)/C=C(\C)[C@@H](O)[C@@H](OC)C(=O)[C@H](C)C[C@H](C)/C=C/C=C/C=C/1C [zotarolimus]
Method in brief: as §1

idasanutlin = compound: COc1cc(C(=O)O)ccc1NC(=O)[C@@H]1N[C@@H](CC(C)(C)C)[C@](C#N)(c2ccc(Cl)cc2F)[C@H]1c1cccc(Cl)c1F [idasanutlin]
Method in brief: as §1

alisertib = compound: COc1cc(Nc2ncc3c(n2)-c2ccc(Cl)cc2C(c2c(F)cccc2OC)=NC3)ccc1C(=O)O [alisertib]
Method in brief: as §1

[2] = compound: COc1cc2nc(-c3cc(F)ccc3O)nc(N[C@@H]3CNC[C@H]3C(C)(C)O)c2cc1OC
Method in brief: as §1

gefitinib = compound: COc1cc2ncnc(Nc3ccc(F)c(Cl)c3)c2cc1OCCCN1CCOCC1 [gefitinib]
Method in brief: as §1

[3] = compound: COc1cccc2cc(-c3nc([C@H]4CC[C@H](C(=O)O)CC4)n4ncnc(N)c34)[nH]c12
Method in brief: as §1

lapatinib = compound: CS(=O)(=O)CCNCc1ccc(-c2ccc3ncnc(Nc4ccc(OCc5cccc(F)c5)c(Cl)c4)c3c2)o1 [lapatinib]
Method in brief: as §1

pictilisib = compound: CS(=O)(=O)N1CCN(Cc2cc3nc(-c4cccc5[nH]ncc45)nc(N4CCOCC4)c3s2)CC1 [pictilisib]
Method in brief: as §1

Sequence of UniProt P07948 (P07948 whole entry, looked up): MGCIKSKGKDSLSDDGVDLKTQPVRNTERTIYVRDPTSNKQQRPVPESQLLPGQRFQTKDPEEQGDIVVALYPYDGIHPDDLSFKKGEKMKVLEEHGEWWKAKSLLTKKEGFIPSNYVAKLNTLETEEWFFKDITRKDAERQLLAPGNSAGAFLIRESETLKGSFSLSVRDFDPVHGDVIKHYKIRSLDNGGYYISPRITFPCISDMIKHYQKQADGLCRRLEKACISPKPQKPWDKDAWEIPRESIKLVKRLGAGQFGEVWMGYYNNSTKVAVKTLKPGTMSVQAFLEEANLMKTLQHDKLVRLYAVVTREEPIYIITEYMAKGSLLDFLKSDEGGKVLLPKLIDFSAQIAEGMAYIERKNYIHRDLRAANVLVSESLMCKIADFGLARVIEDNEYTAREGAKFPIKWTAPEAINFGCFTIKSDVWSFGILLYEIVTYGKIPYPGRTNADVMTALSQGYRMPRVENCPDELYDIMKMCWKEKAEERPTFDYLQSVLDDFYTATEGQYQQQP
Sequence of UniProt O43934 (O43934 whole entry, looked up): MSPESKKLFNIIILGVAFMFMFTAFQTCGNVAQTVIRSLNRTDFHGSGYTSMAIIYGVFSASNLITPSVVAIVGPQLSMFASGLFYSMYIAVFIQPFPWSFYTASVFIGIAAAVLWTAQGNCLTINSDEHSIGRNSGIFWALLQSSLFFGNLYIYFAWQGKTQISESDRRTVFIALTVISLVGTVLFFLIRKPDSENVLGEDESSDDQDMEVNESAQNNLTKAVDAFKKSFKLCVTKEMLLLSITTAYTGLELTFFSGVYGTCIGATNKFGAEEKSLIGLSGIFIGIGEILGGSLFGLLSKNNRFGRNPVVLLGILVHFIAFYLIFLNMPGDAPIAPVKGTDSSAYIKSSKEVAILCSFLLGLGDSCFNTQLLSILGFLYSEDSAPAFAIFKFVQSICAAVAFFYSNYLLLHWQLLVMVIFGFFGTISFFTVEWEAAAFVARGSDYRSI
Sequence of UniProt Q9Y383 (Q9Y383 whole entry, looked up): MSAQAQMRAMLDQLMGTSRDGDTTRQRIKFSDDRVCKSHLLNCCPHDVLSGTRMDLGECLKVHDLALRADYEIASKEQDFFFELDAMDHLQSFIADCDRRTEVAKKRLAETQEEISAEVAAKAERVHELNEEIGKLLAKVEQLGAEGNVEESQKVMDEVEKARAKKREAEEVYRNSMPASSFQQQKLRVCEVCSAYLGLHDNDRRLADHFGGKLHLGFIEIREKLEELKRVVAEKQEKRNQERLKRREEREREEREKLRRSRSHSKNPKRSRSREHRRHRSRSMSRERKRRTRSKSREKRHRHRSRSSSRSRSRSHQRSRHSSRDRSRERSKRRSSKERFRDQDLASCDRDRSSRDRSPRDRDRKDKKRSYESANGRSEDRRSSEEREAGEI
Sequence of UniProt Q9H1H9 (Q9H1H9 whole entry, looked up): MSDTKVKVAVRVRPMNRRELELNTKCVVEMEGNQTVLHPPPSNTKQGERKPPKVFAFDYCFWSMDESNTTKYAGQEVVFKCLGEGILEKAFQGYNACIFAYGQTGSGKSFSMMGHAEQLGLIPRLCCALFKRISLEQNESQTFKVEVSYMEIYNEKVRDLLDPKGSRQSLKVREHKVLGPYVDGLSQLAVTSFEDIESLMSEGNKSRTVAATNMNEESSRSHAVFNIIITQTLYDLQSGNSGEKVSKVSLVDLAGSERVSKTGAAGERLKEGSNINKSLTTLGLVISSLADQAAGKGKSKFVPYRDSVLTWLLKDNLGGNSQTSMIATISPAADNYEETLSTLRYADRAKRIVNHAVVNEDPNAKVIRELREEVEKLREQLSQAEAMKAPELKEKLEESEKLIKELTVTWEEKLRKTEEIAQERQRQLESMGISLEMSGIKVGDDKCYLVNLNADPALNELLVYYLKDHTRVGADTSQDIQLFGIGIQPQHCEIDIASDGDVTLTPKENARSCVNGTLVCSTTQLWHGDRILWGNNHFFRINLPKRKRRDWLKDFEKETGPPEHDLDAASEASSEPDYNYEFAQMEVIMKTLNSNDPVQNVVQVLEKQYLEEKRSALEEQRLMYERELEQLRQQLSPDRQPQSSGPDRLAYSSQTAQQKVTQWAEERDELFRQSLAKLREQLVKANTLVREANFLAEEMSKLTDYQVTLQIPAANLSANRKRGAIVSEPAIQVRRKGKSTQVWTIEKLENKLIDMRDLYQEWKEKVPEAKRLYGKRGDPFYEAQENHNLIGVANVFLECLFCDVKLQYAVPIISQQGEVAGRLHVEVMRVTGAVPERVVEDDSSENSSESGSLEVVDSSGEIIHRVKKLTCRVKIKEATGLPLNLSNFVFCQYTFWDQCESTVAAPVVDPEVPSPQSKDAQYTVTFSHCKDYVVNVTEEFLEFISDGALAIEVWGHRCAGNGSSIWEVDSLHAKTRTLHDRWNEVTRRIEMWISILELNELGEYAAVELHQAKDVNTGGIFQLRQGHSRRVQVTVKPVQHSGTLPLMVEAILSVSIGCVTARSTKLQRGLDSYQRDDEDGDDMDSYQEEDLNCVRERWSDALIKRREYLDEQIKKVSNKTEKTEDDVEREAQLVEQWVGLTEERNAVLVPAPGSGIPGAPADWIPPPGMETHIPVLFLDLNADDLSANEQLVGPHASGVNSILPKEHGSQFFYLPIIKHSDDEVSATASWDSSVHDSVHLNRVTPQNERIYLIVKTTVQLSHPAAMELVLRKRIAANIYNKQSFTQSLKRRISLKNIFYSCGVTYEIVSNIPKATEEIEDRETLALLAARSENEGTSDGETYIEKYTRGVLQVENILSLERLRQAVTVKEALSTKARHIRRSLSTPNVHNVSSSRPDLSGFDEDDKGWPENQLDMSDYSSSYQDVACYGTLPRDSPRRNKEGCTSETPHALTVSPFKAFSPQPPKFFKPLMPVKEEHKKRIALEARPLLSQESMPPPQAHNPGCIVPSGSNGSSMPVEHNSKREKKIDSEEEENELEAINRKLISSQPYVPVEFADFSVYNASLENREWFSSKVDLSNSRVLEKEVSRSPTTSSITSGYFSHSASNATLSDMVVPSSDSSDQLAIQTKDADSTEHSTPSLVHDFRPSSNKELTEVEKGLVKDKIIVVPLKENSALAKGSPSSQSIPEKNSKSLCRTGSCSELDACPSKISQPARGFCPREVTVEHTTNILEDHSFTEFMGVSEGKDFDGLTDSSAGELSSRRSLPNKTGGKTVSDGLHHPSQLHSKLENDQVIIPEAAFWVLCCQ
Sequence of UniProt O95372 (O95372 whole entry, looked up): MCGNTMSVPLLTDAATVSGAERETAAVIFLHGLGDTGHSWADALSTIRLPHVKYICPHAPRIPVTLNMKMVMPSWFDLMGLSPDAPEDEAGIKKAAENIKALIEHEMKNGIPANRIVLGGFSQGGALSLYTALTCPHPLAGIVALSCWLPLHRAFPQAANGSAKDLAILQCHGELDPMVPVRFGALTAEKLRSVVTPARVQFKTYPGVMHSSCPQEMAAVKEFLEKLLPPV
Sequence of UniProt Q9Y2X0 (Q9Y2X0 whole entry, looked up): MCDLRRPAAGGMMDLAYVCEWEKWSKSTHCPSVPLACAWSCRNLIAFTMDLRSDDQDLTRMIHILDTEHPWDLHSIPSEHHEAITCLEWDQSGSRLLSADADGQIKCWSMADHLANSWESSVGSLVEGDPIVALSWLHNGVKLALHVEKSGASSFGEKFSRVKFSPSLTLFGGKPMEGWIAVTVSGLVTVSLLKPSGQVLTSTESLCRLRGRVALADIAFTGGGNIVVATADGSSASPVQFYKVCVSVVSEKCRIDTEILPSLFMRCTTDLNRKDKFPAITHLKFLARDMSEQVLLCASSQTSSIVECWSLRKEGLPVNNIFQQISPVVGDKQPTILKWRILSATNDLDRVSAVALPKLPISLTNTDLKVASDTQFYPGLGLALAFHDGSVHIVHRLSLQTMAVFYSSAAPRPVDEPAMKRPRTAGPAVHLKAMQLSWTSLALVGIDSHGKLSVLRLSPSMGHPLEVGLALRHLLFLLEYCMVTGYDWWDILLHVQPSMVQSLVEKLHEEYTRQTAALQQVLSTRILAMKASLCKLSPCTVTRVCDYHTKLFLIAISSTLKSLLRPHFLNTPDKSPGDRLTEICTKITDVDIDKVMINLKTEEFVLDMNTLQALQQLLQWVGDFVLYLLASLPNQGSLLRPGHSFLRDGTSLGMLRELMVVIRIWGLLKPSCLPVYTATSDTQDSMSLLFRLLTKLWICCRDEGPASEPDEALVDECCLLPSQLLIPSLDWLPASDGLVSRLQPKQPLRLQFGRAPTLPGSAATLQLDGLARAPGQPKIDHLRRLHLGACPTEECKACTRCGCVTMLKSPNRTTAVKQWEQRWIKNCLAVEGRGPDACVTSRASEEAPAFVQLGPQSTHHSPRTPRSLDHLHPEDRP
Sequence of UniProt Q5XKP0 (Q5XKP0 whole entry, looked up): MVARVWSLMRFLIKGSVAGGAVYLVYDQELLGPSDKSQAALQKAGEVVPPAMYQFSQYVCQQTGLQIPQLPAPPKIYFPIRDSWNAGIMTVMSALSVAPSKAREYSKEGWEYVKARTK
Sequence of UniProt Q8TBB5 (Q8TBB5 whole entry, looked up): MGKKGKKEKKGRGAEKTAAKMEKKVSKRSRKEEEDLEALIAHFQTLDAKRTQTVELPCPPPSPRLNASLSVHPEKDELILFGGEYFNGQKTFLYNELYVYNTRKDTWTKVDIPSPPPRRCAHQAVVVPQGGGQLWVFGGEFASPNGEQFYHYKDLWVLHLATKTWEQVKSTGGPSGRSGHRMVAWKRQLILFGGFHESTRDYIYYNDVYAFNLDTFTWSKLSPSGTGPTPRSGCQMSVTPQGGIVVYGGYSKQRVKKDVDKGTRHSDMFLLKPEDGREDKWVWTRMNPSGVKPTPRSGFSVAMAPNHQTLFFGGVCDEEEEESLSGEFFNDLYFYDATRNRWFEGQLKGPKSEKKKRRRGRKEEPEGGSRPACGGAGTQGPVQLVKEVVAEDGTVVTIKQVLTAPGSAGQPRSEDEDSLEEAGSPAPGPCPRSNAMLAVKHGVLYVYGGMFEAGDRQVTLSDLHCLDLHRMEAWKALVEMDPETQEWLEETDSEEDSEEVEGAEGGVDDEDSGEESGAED

Target	log2 fold change [1]	log2 fold change (filanesib)	log2 fold change (zotarolimus)	log2 fold change (idasanutlin)	log2 fold change (alisertib)	log2 fold change [2]	log2 fold change (gefitinib)	log2 fold change [3]	log2 fold change (lapatinib)	log2 fold change (pictilisib)
MICU2 (UniProt Q8IYU8)	0.067	-0.089	-0.142	0.022	-0.067	-0.21	0.038	-0.031	-0.031	0.005
KLHDC4 (UniProt Q8TBB5)	-0.045	0.435 (active)	0.044	0.199	-0.023	0.076	0.03	0.1	-0.026	0.029
LDAH isoform 2 (UniProt Q9H6V9)	0.06	-0.137	0.057	-0.185	-0.041	-0.517 (active)	0.004	0.032	-0.005	0.075
MAGOHB (UniProt Q96A72)	-0.012	0.018	0.054	-0.027	0.011	0.144	0	0.024	-0.018	0.005
MCUR1 (UniProt Q96AQ8)	-0.042	0.019	-0.002	-0.13	0.009	0.181	0.009	0.052	-0.009	0.087
KRAS isoform 2 (UniProt P01116)	0.01	0.005	-0.033	0.099	0.029	0.037	0.015	0.033	-0.009	0.046
KIF13A (UniProt Q9H1H9)	0.003	0.01	-0.057	-0.022	-0.022	0.037	0.194	0.139	-0.012	-0.097
KPNB1 (UniProt Q14974)	0.033	-0.024	0.052	-0.048	-0.07	-0.065	-0.063	-0.076	-0.001	-0.032
LIMD1 (UniProt Q9UGP4)	0.027	-0.007	0.028	0.028	-0.059	0	-0.078	-0.01	0.06	-0.043
MICOS13 (UniProt Q5XKP0)	0	-0.095	-0.048	-0.144	-0.014	-0.082	-0.032	0.079	-0.063	-0.001
MED16 (UniProt Q9Y2X0)	-0.032	0.062	-0.029	0.144	-0.024	-0.063	0.016	0.005	0.064	0.011
LNPK (UniProt Q9C0E8)	0.007	-0.005	-0.049	-0.002	-0.034	0.001	0.025	0.079	-0.008	0.017
LYPLA2 (UniProt O95372)	0.188	0.014	0.002	0.027	0.121	-0.23	0.047	0.044	-0.048	-0.026
MIEF1 (UniProt Q9NQG6)	0.053	-0.18	0.006	-0.066	-0.033	-0.382 (active)	0.051	0.001	0.004	-0.027
LUC7L (UniProt Q9NQ29)	-0.094	0.178	-0.013	0.052	-0.07	0.024	-0.104	0.017	0.007	0.092
IPO9 (UniProt Q96P70)	0.014	-0.005	0.052	-0.089	-0.016	-0.054	0.088	0.065	0.011	0.031
LRRFIP1 (UniProt Q32MZ4)	-0.014	0.022	-0.034	0.019	-0.031	0.023	-0.007	0.025	-0.012	-0.027
LEMD3 (UniProt Q9Y2U8)	0.036	0	0.107	-0.023	0.073	-0.001	-0.013	0.069	0.044	0.047
LSS (UniProt P48449)	0.205	0.026	-0.027	-0.116	0.121	0.16	0.126	-0.014	0.02	0.07
MFSD11 (UniProt O43934)	-0.029	-0.464 (active)	-0.003	-0.055	-0.009	-0.046	-0.064	-0.002	0.041	0.02
LYN (UniProt P07948)	-0.074	0.021	0.07	-0.01	0.002	0.259	-0.036	0.081	0.011	0.112
LUC7L2 (UniProt Q9Y383)	0.05	0.121	0.113	0.093	-0.032	-0.048	-0.052	0.008	0.04	0.095
MFF (UniProt Q9GZY8)	0.038	0.075	-0.022	0.053	0.024	-0.141	0.012	0.128	-0.061	0.103
METTL18 (UniProt O95568)	-0.364 (active)	0.009	0.033	-0.022	0.006	0.075	-0.033	0.057	0.069	0.026
MICU1 isoform 3 (UniProt Q9BPX6)	-0.047	-0.031	-0.034	0.05	-0.011	-0.278 (active)	0.02	-0.056	0.019	-0.038
MARK3 (UniProt P27448)	0.008	0.054	0.062	0.091	0.05	-0.219	-0.002	-0.063	0.022	-0.033
KNTC1 (UniProt P50748)	0.03	-0.008	0	-0.082	-0.035	0.036	0.175	-0.037	0.008	0.007
